Hits are enriched below; roughly 2.9% of the tested compounds scored in any of these assays.
NadD inh = NadD (S. aureus) enzyme inhibition; purified NadD enzyme, colorimetric absorbance read-out; 360,000 tested, 0.78% active; inhibition, % at 20 µM; AID 602399; in the data active = inhibition above about 26%
PfG6PD inh = PfG6PD (Plasmodium falciparum) enzyme inhibition. PfGluPho enzyme, NADPH resazurin-diaphorase fluorescence. inhibition, % at 20 µM. 350,000 tested, 0.78% active. AID 504690;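 active = inhibition reaching at least a set limit at 20 µM in the primary screen, cut at about 59% in these data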
H9c2 protect = modulators protecting cardiomyocytes from myocardial damage; H9c2 cardiomyocytes, H2O2 injury protection, ATPLite, 2 h; protection from H2O2 cell death, % at 20 µM; 360,000 tested, 0.63% active;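 active = compounds giving at least 50% protection of heart cells from peroxide-induced death in the single-dose screen, raw or plate-pattern-corrected value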
H9c2 TAG inh = inhibitors of triacylglycerol accumulation; H9c2 cells, Nile Red lipid (TAG) fluorescence; cells loaded with 200 µM oleic acid; AID 651582; inhibition, % at 12.5 µM; 230,000 tested, 0.66% active;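 active = pattern-corrected inhibition of lipid staining of at least 50% with the nuclear-stain viability signal not falling by more than 50%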
APOBEC3A inh = blocks human APOBEC3A ssDNA deamination | P31941 | recombinant A3A, FAM/TAMRA ssDNA deamination fluorescence | inhibition, % at 20 µM | 330,000 tested, 0.41% active | AID 493011;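 active = at least 40% inhibition at 20 µM here, with at most 30% in a related deaminase screen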
Target sequence (P31941 whole entry, looked up): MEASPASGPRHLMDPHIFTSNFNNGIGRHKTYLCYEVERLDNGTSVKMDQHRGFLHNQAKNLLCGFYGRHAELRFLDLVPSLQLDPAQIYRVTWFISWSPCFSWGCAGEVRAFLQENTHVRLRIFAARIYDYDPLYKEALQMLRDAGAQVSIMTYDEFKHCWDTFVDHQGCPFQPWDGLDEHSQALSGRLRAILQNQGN
A3G deaminase = APOBEC3G (human) deaminase inhibition | inhibition, % at 20 µM | Q9HC16 | recombinant A3G, ssDNA deamination FAM/TAMRA fluorescence | 330,000 tested, 0.28% active;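 active = inhibition of at least 40% at 20 µM, with no more than 30% in the related APOBEC3A deaminase screen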
Target sequence (Q9HC16 whole entry, looked up): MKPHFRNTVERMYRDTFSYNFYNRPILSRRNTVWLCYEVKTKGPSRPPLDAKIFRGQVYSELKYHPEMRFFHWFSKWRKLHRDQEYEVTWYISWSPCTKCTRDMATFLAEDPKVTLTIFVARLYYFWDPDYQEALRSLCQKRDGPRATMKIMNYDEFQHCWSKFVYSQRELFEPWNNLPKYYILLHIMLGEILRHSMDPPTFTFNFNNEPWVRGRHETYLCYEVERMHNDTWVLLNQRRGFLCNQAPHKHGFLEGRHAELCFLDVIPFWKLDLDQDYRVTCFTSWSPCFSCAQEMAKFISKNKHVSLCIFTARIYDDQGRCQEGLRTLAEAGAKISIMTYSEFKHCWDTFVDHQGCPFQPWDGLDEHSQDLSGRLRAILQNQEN
NadD inh conf = confirmation of Staphylococcus aureus NadD inhibitors | inhibition, % at 20 µM | 2,000 tested, 13% active | purified S. aureus NadD, colorimetric enzyme assay | shares compounds with NadD inh; in the data active = inhibition mostly above about 42%, no sharp cut-off; inactive = mostly below about 42%
Of the large screens only hits and unclear results are named; the others gave an inactive call (follow-up assays come after a bar, where shown).

CCOc1ccc(OCCC(=O)N(CC)CC(=O)Nc2c(F)cccc2F)cc1	none
CCCCCCc1cc2cc(/C(N)=N/NC(=O)c3ccncc3)c(=O)oc2cc1O	NadD inh 61 (no result: H9c2 TAG inh) | NadD inh conf inactive
O=C(Cc1cn2ccsc2n1)Nc1nc2c(s1)CN(Cc1ccccc1)CC2	NadD inh 35 (no result: H9c2 TAG inh) | NadD inh conf inactive
COc1ccc(NS(=O)(=O)c2cc(C(=O)N(C)CCc3ccccn3)ccc2Cl)cc1	none (no result: APOBEC3A inh, A3G deaminase)
O=C(COC(=O)c1cc(-c2ccco2)nc2ccccc12)NCc1ccc2c(c1)OCO2	NadD inh 43 (no result: H9c2 TAG inh) | NadD inh conf inactive
O=C(Nc1nc(-c2ccccn2)cs1)c1ccc(-c2ccccc2F)o1	NadD inh 40, H9c2 protect 58 | NadD inh conf inactive
O=C(COc1ccccc1)Nc1nc(-c2ccncc2)cs1	none
O=C1NC[C@H](Cc2ccc(O)cc2)N(C[C@@H]2CCCN2C[C@H](Cc2ccccc2)N2C[C@H](Cc3ccc(O)cc3)N(CC3CCCCC3)C(=O)C2=O)C1=O	NadD inh 41 (no result: PfG6PD inh, H9c2 protect, H9c2 TAG inh, APOBEC3A inh, A3G deaminase) | NadD inh conf inactive
CCOC(=O)c1cc(CC)sc1NC(=O)COC(=O)c1ccccn1	none
Cc1cc(O)c(-c2n[nH]c3c2C(c2cccc(O)c2)N(Cc2cccnc2)C3=O)cc1Cl (stereo unspecified)	NadD inh 46 | NadD inh conf inactive
Cc1ccc(Cn2nnc3c(=O)[nH]c(C4CCN(S(=O)(=O)c5ccc(S(=O)(=O)NC6CC6)cc5)CC4)nc32)cc1	NadD inh 31 (no result: H9c2 TAG inh) | NadD inh conf 44
COc1cc(/C=N/NC(=O)COc2c(C)cc([N+](=O)[O-])cc2C)ccc1OC(=O)c1ccccc1Br	NadD inh 33 (no result: H9c2 TAG inh) | NadD inh conf inactive
O=C1/C(=C/c2ccco2)Oc2c1ccc(O)c2CN1CCCCC1	none (no result: H9c2 TAG inh)
CCOc1ccc(-c2cc(C(=O)Nc3ccc4c(c3)OCCO4)c3ccccc3n2)cc1	NadD inh 33 (no result: H9c2 TAG inh) | NadD inh conf inactive
CCc1cc(C(=O)Nc2nc(-c3ccccn3)cs2)sc1C	NadD inh 33, H9c2 protect 72 | NadD inh conf inactive
CCCOc1ccc(C(=O)NNC(=S)NC(=O)c2cc(-c3ccccc3)nc3ccccc23)cc1	NadD inh 62 | NadD inh conf inactive
O=C(c1nn2c(C(F)(F)F)cc(-c3ccco3)nc2c1Br)N1CCCc2ccccc21	NadD inh 31 | NadD inh conf inactive
CC(=O)Nc1ccc(S(=O)(=O)Nc2nc3ccccc3nc2-n2ccc(=NC(=O)c3ccccc3)cc2)cc1	none
OCCNNC(=S)NC1CC2C=CC1C2 (stereo unspecified)	none
COc1ccc(NS(=O)(=O)c2ccc3nc(COc4cccc5ccccc45)[nH]c3c2)cc1	NadD inh 38 (no result: H9c2 TAG inh) | NadD inh conf inactive
COc1ccc(CNC(=O)c2cc3c(C)nc4ccccc4c3o2)c(OC)c1	none
Cc1ccc2cc(C)c(Sc3nnnn3-c3ccccc3)nc2c1	none (no result: H9c2 TAG inh, APOBEC3A inh, A3G deaminase)
COc1ccccc1NS(=O)(=O)c1cc(NC(=O)CNC(=O)c2ccccc2)ccc1C	none (no result: H9c2 TAG inh)
Cn1cncc1C#Cc1ccc(N2C(c3ccsc3)=Cc3ccc(F)cc3C2c2c[nH]c3ccccc23)cc1 (stereo unspecified)	NadD inh 39 (no result: PfG6PD inh, H9c2 protect, H9c2 TAG inh, APOBEC3A inh, A3G deaminase) | NadD inh conf inactive
COc1cc(NS(=O)(=O)c2ccc(N/C=C(\C#N)c3nc4cc(Cl)ccc4o3)cc2)nc(OC)n1	NadD inh 38.6 | NadD inh conf inactive
COc1ccccc1-n1ccnc1SCC(=O)NCC1CCCO1 (stereo unspecified)	none (no result: H9c2 TAG inh)
CNC(=O)COC(=O)c1ccc(OCC(=O)Nc2ccccc2OC)c(OC)c1	none
CCOc1ccccc1C(=O)Nc1nn[nH]n1	none (no result: H9c2 TAG inh)
COc1ccc(C(=O)c2sc(Nc3cccc(OC)c3)c(C(=O)Nc3cccc(C)c3C)c2N)cc1	NadD inh 36 (no result: H9c2 TAG inh) | NadD inh conf inactive
COc1ccc(/C=N/N=C2/NC(=O)C(CC(=O)O)S2)cc1OCc1ccc(Cl)cc1Cl (stereo unspecified)	NadD inh 36 (no result: H9c2 TAG inh) | NadD inh conf inactive
COC(=O)c1ccc(N2C(c3ccsc3)=Cc3cc4c(cc3C2CC(=O)c2ccco2)OCO4)cc1 (stereo unspecified)	NadD inh 31 (no result: PfG6PD inh, H9c2 protect, H9c2 TAG inh, APOBEC3A inh, A3G deaminase) | NadD inh conf inactive
Cc1ccc(C(CCN(Cc2ccccc2)C(=O)c2ccco2)c2ccco2)cc1 (stereo unspecified)	NadD inh 38 | NadD inh conf inactive
CCCN(CCC)CCNC(=O)c1cc2c(-c3ccc(Cl)cc3)nn(C)c2s1	none (no result: H9c2 TAG inh)
CCOc1ccc(C2C(C#N)=C(N)N(c3sc4c(c3C#N)CCCC4)C3=C2C(=O)CCC3)cc1 (stereo unspecified)	NadD inh 55.5 | NadD inh conf inactive
C#CCOCCOCCOCCNc1nc(N2CCN(C(=O)CCCCCCCCCCNC(=O)[C@@H](CCC(=O)O)n3cc(CCCCCN)nn3)CC2)nc(N2CCN(C(=O)CCCCCCCCCCNC(=O)[C@H](CO)n3cc(CCCSC)nn3)CC2)n1	NadD inh 48 | NadD inh conf inactive
COc1ccc2nc(NC(=O)C3CCN(S(=O)(=O)c4cccc5nsnc45)CC3)sc2c1	NadD inh 41 | NadD inh conf inactive
COc1ccc(NC(=O)CN(C2CCCCC2)S(C)(=O)=O)cc1OC	none
COc1cc(OC)c2ccc(=O)oc2c1C(CCN1CCCC(C)C1)c1ccc2c(c1)OCO2 (stereo unspecified)	none
O=C1CC(C(=O)N2CCCc3ccccc32)CN1c1ccc(Cl)cc1 (stereo unspecified)	none (no result: H9c2 TAG inh)
Nc1ncnc2c1ncn2[C@@H]1O[C@H](C(=O)NS(=O)(=O)c2ccccc2[N+](=O)[O-])[C@@H](O)[C@H]1O	none (no result: PfG6PD inh, H9c2 TAG inh, APOBEC3A inh, A3G deaminase)
O=C(CNc1cccc2ccccc12)N/N=C/c1ccc([N+](=O)[O-])cc1	NadD inh 40 | NadD inh conf 44
O=C1NC(=O)/C(=C/c2ccccn2)S1	none
COc1ccc(CCNC(=O)c2cc(-c3ccccn3)nc3ccccc23)cc1	none
COC(=O)c1ccc(Cn2nnc3c(=O)[nH]c(C4CCCN(S(=O)(=O)c5cccc(Cl)c5)C4)nc32)cc1 (stereo unspecified)	NadD inh 33 (no result: H9c2 TAG inh) | NadD inh conf inactive
Cn1cc(C(=O)c2ccc(Cl)cc2Cl)cc1C(=O)N/N=C(\N)COc1ccc(Cl)cc1	NadD inh 32, H9c2 protect 96 | NadD inh conf inactive
O=C(C[n+]1cccc(C(=O)Nc2ccccc2)c1)c1ccccc1	none (no result: PfG6PD inh, H9c2 protect, H9c2 TAG inh, APOBEC3A inh, A3G deaminase)
C[N+]1(CC2COC3(CCCCC3)O2)CCCC1 (stereo unspecified)	none (no result: H9c2 TAG inh)

Bioassay records: PubChem, Sanford-Burnham Center for Chemical Genomics
